The list is not random: actives were taken first. Their share in the collection is about 5.7%.
GLP1R inv ag: qHTS of GLP-1 Receptor Inverse Agonists (Inhibition Mode) | HEK293 GLP-1R CRE-luciferase, luminescence, 24 h; GLP-1R form is constitutively active | Potency, µM (titrated, usually from 38.3 µM), for inactives: at the highest dose activity change, negative = inhibition, hits mostly inhibitors | actives 1.6% (n = 410,000) | AID 624417, 2012; also: potency is read from the fitted curve at half-maximal effect; % is scaled to controls: 0 for no effect and ±100 for the full control effect; nearly all actives have a fitted effect of over 55% in size
Target sequence (P43220 whole entry, looked up): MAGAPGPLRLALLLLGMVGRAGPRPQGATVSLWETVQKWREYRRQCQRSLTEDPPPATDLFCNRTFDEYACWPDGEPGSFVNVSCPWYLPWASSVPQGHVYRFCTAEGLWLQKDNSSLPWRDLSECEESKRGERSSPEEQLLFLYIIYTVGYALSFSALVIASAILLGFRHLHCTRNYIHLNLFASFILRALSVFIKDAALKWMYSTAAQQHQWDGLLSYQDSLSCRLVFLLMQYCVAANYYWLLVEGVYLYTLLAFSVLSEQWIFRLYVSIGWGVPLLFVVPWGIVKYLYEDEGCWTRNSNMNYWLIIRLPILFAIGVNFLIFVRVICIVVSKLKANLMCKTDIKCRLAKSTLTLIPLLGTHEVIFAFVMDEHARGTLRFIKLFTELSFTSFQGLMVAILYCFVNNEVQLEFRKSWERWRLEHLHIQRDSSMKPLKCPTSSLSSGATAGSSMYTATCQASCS
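HEK293 cells stably co-expressing constitutively active GLP-1R and a cAMP-responsive luciferase reporter were seeded in DMEM with 10% Nu serum, given compounds after 12 h, and incubated 24 h at 37 deg C. Luminescence was then read.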
ClpP mod: qHTS Assay for Activators of ClpP | purified B. subtilis ClpP, FRET peptide cleavage, 20 min | ATP-dependent Clp protease proteolytic subunit (Bacillus subtilis (strain 168)), P80244 | actives 1.9% (n = 340,000) | Potency, µM (highest dose often 57.5 µM), inactives show at the highest dose activity change, negative = active; active = well fitted falling curve with a large enough effect; inconclusive = small, poorly fitted or top-dose-only effect; inactive = no such curve, though single readings can be large or run the other way; also: potency is read from the fitted curve at half-maximal effect; the source files actives as falling curves though it sought activators and does not explain the sign; nearly all actives have a fitted effect of over 65% in size
Target sequence (P80244 whole entry, looked up): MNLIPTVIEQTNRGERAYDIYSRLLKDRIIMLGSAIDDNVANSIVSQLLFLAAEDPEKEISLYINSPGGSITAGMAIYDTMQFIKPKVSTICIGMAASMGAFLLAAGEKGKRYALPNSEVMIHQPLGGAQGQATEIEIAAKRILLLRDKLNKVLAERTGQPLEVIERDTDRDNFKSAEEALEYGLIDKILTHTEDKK
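FRET quenching reversal measured ClpP activation: 10 microg/mL B. subtilis ClpP at pH 8 with the FRET-FV decapeptide, read at 430 nm after 320 nm excitation. The 20-min minus 0-min signal was scaled between DMSO/no-enzyme wells and ADEP (5.8 microM final).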
D3 ag: qHTS of D3 Dopamine Receptor Agonist: qHTS | D3R DiscoveRx beta-arrestin cells, luminescence, 90 min | max activation, % | actives 0.58% (n = 410,000) | AID 652048, 2013; in the data active = max activation above about 30%; also: 0% is about no effect
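Agonist mode: compounds and dopamine controls were applied to plated cells for 90 min at 37 degrees C after an overnight attachment at 1500 cells/well. Luminescent read-out followed 30 - 60 minutes at room temperature with DiscoveRx detection reagent.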
DRD3 antagonist: qHTS of D3 Dopamine Receptor Antagonist: qHTS | max response, negative = inhibition, % | actives 2.5% (n = 360,000) | D3R cells, DiscoveRx beta-arrestin luminescence, antagonist mode; hits give low values; in the data active = max response below about -50%; inconclusive = no clear call, values can overlap the other calls; also: % is scaled to controls: 0 for no effect and ±100 for the full control effect
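Cells expressing the human receptor were seeded at 1500 cells/well, incubated overnight at 37 degrees C in 5% CO2, then exposed to library compounds with dopamine controls for 90 minutes at 37 degrees C before luminescent detection.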
GLP1R cytotox: qHTS of GLP-1 Receptor Inverse Agonists: Cytotox Screen; HEK293 cAMP-luciferase reporter cells, luminescence, 24 h; Potency, µM (highest dose often 38.3 µM), for the others: at the highest dose activity change, negative = inhibition, most hits filed as inhibitors; actives 0.13% (n = 410,000);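 also: loss of luciferase light is scored as toxicity; potency is read from the fitted curve at half-maximal effect; % is scaled to controls: 0 for no effect and ±100 for the full control effect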
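Cells in DMEM/10% Nu serum/1% pen-strep, 1536-well format. Pre-incubated 12 h, dosed with 23 nL compound, incubated a further 24 h. Luciferase detection, 12 min at room temp, luminescence.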
GLP-1R agonist: qHTS of GLP-1 Receptor Agonists; Glucagon-like peptide 1 receptor (Homo sapiens), P43220; Potency, µM (series often up to 45.6 µM), for inactives: at the top dose activation, most hits filed as activators; actives 0.007% (n = 380,000); HEK293 GLP-1R CRE-luciferase, luminescence, 4-6 h; cells express a hypersensitive GLP-1R form; also: potency is read from the fitted curve at half-maximal effect; % of control where 0% means no effect
Active calls of the source: *; i = inactive; ? = inconclusive; nt = not tested or not shown; ! = repeats disagree; [ ] = another dose, or the depositor's remark. Unless noted, calls follow the shape of the dose curve; as a rule, active = well fitted curve in the direction sought with a large enough effect; inconclusive = small, poorly fitted or top-dose-only effect, or another doubt; inactive = no such curve, though single readings can be large; an effect the other way counts as inactive or inconclusive.

SMILES	GLP1R inv ag	ClpP mod	D3 ag	DRD3 antagonist	GLP1R cytotox	GLP-1R agonist
COc1ccc(C(CC(=O)Nc2ccccn2)N2Cc3ccccc3C2=O)cc1 (stereo unspecified)	63%	nt	-6	3	-9%	16%
O=c1c2ccccc2nc(/C=C\c2cccc(Br)c2)n1-c1ccc(O)cc1	3%	224%	4	nt	-6%	nt
NCC(O)c1cc(O)c(O)cc1F (stereo unspecified)	-15%	-4%	176*	22	-8%	18%
CCN1CCN(c2cc(N3CCCC3)c(F)cc2[N+](=O)[O-])CC1	?	1%	-38	-69*	?	2%
COc1ccc(C(=O)Oc2c(Sc3ccccc3)c(C)nn2-c2ccccc2)c(OC)c1	13µM*	-3%	1	nt	?	nt
CC(C)(O)C(Cl)(Cl)Cl	nt	nt	3	nt	nt	-5%
Fc1ccc(C(OCCN2CCCC2)c2ccc(Br)cc2)cc1 (stereo unspecified)	5.6µM*	0%	-39	-73*	?	3%
CCCCn1c(N)c(C(=O)NCCN2CCOCC2)c2nc3ccccc3nc21	?	11µM*	-7	33	i	10%
CCCCn1c(O)c(C(CC)=NCCCN(C)C)c(=O)[nH]c1=O	-29%	1%	-5	-64*	-17%	-2%
OC(CON=C1c2ccccc2-c2ccccc21)CN1CCNCC1 (stereo unspecified)	?	nt	3	-18	?	8%
CN1CCN(C(=O)COc2ccc(-c3nc4ccccc4s3)cc2)CC1	6.3µM*	25µM*	-14	?	-2%	-5%
c1ccc(CCCN2CCN(CCOC(c3ccccc3)c3ccccc3)CC2)cc1	?	0%	-7	-76*	?	3%
CN1CCN(CCC(C#N)(c2ccccc2)c2ccccc2)CC1	?	1%	-1	-80*	-20%	-3%
NS(=O)(=O)c1ccc(CCNc2ccn3nc(-c4cccc(C(F)(F)F)c4)cc3n2)cc1	?	4%	16	64	-13%	-5%
C[C@H](N)Cc1ccccc1	nt	nt	nt	nt	nt	-1%
Cc1cc(N2CCCCC2)nc2ccc(NC(=O)CCC(=O)N3CCN(c4cccc(Cl)c4)CC3)cc12	?	32µM*	-9	nt	-9%	nt
COc1ccc(C(=O)OC2C[C@H]3CC[C@H](C2)N3C)cc1OC (stereo partly specified)	?	-5%	-19	-5	0%	1%
CCOC(=O)C1CCCN(Cc2ccc(-c3ccccc3)cc2)C1 (stereo unspecified)	?	1%	-15	-27	4%	-4%
CCOc1ccc(Nc2nc(N)c(C(=O)c3ccccc3Cl)s2)cc1	?	-1%	70*	nt	?	nt
CCCN1CCc2cc(O)cc3c2[C@H]1Cc1ccc(O)c(O)c1-3	5%	?	23	?	-24%	1%
Cc1cc(N2CCOCC2)nc2ccc(NC(=O)CCC(=O)N3CCC4(CC3)OCCO4)cc12	3%	?	5	8	5%	1%
CN(C)C(=O)C(CCN1CCC(O)(c2ccc(Cl)cc2)CC1)(c1ccccc1)c1ccccc1	?	-5%	-80	-81*	-28%	nt
CCC(C)NC(=O)c1c(N)n(CC2CCCO2)c2nc3ccccc3nc12 (stereo unspecified)	7.9µM*	35µM*	3	1	i	11%
CCc1ccc2c(CN3CC=C(c4ccccc4)CC3)cc(=O)oc2c1	?	-7%	12	3	-18%	-12%
OCCN1CCN(CCCN2c3ccccc3Sc3ccc(C(F)(F)F)cc32)CC1	?	0%	-86	-96*	?	1%
SMILES	GLP1R inv ag	ClpP mod	D3 ag	DRD3 antagonist	GLP1R cytotox	GLP-1R agonist
O=C(NCCCn1ccnc1)C(Cl)(Cl)Cl	8%	1%	4	3	-5%	-7%
Cc1ccc(/C(CSc2nccn2-c2ncc(C(F)(F)F)cc2Cl)=N\O)cc1	3.5µM*	1%	0	38	4%	5%
C[C@H]1CC[C@]2(NC1)O[C@H]1C[C@H]3[C@@H]4CC[C@H]5C[C@@H](O[C@@H]6O[C@H](CO)[C@H](O[C@@H]7O[C@H](CO)[C@@H](O)[C@H](O[C@@H]8OC[C@@H](O)[C@H](O)[C@H]8O)[C@H]7O[C@@H]7O[C@H](CO)[C@@H](O)[C@H](O)[C@H]7O)[C@H](O)[C@H]6O)CC[C@]5(C)[C@H]4CC[C@]3(C)[C@H]1[C@@H]2C	nt	nt	-22	nt	nt	nt
CC1(C)CSC(Nc2ccc(F)c(Cl)c2)=N1	?	-1%	0	0	-13%	0%
CCCCOc1ccc(CNC(=O)c2cc3n(n2)CCCN(Cc2ccc(C)cc2)C3=O)cc1	?	0%	7	nt	0%	nt
O=C(Nc1ccccn1)NC12CC3CC(CC(C3)C1)C2	1.4µM*	-27%	2	43	-17%	2%
COC(=O)C1=C(c2ccc(OC(F)(F)F)cc2)C[C@@H]2CC[C@H]1N2C(=O)NCC1CC1	10µM*	1%	10	29	-19%	6%
Cc1ccccc1CN1CCc2nc(N3CCN(c4ccccn4)CC3)ncc2C1	?	97%	2	nt	-12%	nt
C#CCN1CCN(c2ccc(F)cc2)CC1	14%	-2%	-9	11	1%	-3%
CCc1ccc(CNCCc2ccc(F)cc2)cc1	-23%	2%	-8	-14	-3%	9%
C[C@H]1CN(C2CCC(C#N)(c3ccc(F)cc3)CC2)CC[C@@]1(C(=O)O)c1ccccc1 (stereo partly specified)	nt	nt	nt	nt	nt	-1%[19.8 µM]
O=C(NCC(c1cccnc1)N1CCN(c2ccccc2F)CC1)Oc1ccccc1 (stereo unspecified)	-40%	22µM*	1	23	-8%	-17%
[O]=[Sb]([OH])([OH])[c]1ccccc1	nt	0%	nt	nt	nt	nt
CCCCN(CCCC)CC(O)CN(c1cc([N+](=O)[O-])ccc1OC)S(=O)(=O)c1ccccc1 (stereo unspecified)	?	-2%	-19	?	?	-17%
CN(C)C1CCc2[nH]c3c(F)cc(F)cc3c2C1 (stereo unspecified)	?	1%	-10	-105*	-10%	-3%

Screening results as filed in PubChem BioAssay.
